Our source for the growth values is PubChem BioAssay (NCI).

Holding throughout (test): NCI-60 one-dose screen, 48 h (100 = growth as untreated, 0 = no growth, -100 = all killed)
In one assay the test system is SK-MEL-2 melanoma. The conditions noted are these: 10 µM.
Another assay has as its system EKVX NSCLC. The conditions noted are these: 10 µM.
The subject of another assay is SN12C renal. Conditions: 10 µM.
For a further assay, the system named is UO-31 renal. Conditions: 10 µM.
The next assay relates to TK-10 renal. Conditions: 10 µM unless noted.
The test system of a further assay is ACHN renal. The conditions noted are these: 10 µM.
In a further assay the test system is CAKI-1 renal. The conditions noted are these: 10 µM.
The next assay has as its system A498 renal. Conditions: 10 µM.
The test system of the next assay is CCRF-CEM leukemia. The conditions noted are these: 10 µM.
The next assay deals with MOLT-4 leukemia. Conditions: 10 µM.
The subject of the next assay is SR leukemia. Conditions: 10 µM.
The test system of another assay is OVCAR-8 ovarian. The conditions noted are these: 10 µM.
The test system of a further assay is OVCAR-5 ovarian. The conditions noted are these: 10 µM.
A further assay concerns SK-OV-3 ovarian. The conditions noted are these: 10 µM.
The next assay has as its system IGROV1 ovarian. Conditions: 10 µM.
For another assay, the system named is NCI/ADR-RES ovarian. Conditions: 10 µM.
The next assay has as its system RPMI-8226 leukemia. The conditions noted are these: 10 µM.
The subject of a further assay is OVCAR-4 ovarian. Conditions: 10 µM.
In the next assay the test system is OVCAR-3 ovarian. Conditions: 10 µM.
A further assay relates to HS 578T breast. Conditions: 10 µM.

Structures are written as SMILES. The panel holds about 83,000 compounds, 20% with a hit somewhere; the sample as a whole holds those more often.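 Assay: single dose, 48 h. Readout: percent growth (0 = no net growth; negative = cell death). Active: <10.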 A number with no mark means an inactive call. Calls of active or inactive are those of the source.

As for `COc1ccc(NC(=O)CCl)cc1`, the growth in the assay on SK-MEL-2 melanoma was 74.9%; with EKVX NSCLC, 103%; in the assay with SN12C renal, 67.2%; with UO-31 renal it was 90.9%; with TK-10 renal, 118%; in the assay with ACHN renal it was 88.8%. The growth in the assay on CAKI-1 renal is 97%; in the assay on A498 renal, 120%; in the assay on CCRF-CEM leukemia, 50.5%; with MOLT-4 leukemia, 64.4%; with SR leukemia, 56.3%; with OVCAR-8 ovarian, 80.8%. In addition, the growth is 68.2% in the assay on OVCAR-5 ovarian, 87.7% with SK-OV-3 ovarian, 59% in the assay with IGROV1 ovarian and 77% in the assay with NCI/ADR-RES ovarian.

As to `CC1OC(Oc2c(-c3ccc(O)c(O)c3)oc3cc(O)cc(O)c3c2=O)C(O)C(O)C1O` (stereo not drawn), the growth in the assay on SK-MEL-2 melanoma is 104%; in the assay with EKVX NSCLC it was 110%; with SN12C renal it was 102%; with UO-31 renal it was 92.5%; in the assay with TK-10 renal it was 103%; in the assay on ACHN renal, 113%. In addition, the growth in the assay on CAKI-1 renal is 102%; in the assay on A498 renal, 99.5%; with CCRF-CEM leukemia, 106%; in the assay on SR leukemia, 106%; in the assay on RPMI-8226 leukemia, 105%; in the assay with OVCAR-8 ovarian it was 106%. For the same compound, the growth was 108% in the assay on OVCAR-5 ovarian; 105% in the assay with OVCAR-4 ovarian; 108% in the assay with SK-OV-3 ovarian; 107% in the assay on IGROV1 ovarian; 103% in the assay with OVCAR-3 ovarian; 105% in the assay with HS 578T breast. Moreover, the growth in the assay with NCI/ADR-RES ovarian is 111%.

For the compound `COc1cc2cc(c1Cl)N(C)C(=O)C[C@H](OC(=O)[C@H](C)N(C)C(C)=O)[C@]1(C)O[C@H]1[C@H](C)[C@@H]1C[C@@](O)(NC(=O)O1)[C@H](OC)C=C/C=C(\C)C2`, the growth in the assay with SK-MEL-2 melanoma was 55.5%; in the assay with EKVX NSCLC, 31.3%; in the assay on SN12C renal it was 27.6%; with UO-31 renal, 7.35% (active); in the assay on TK-10 renal it was 26.5%; with ACHN renal, 16.6%. Further, the growth in the assay with CAKI-1 renal was 6.3% (active); in the assay with A498 renal it was 4.38% (active); with CCRF-CEM leukemia it was -7.22% (active); in the assay with MOLT-4 leukemia it was 14.2%; in the assay on SR leukemia it was 10.2%; in the assay with RPMI-8226 leukemia it was -4.44% (active). Also, the growth is 32.4% with OVCAR-5 ovarian, -42.8% (active) in the assay with OVCAR-3 ovarian, 9.98% (active) in the assay with HS 578T breast and 3.31% (active) in the assay with NCI/ADR-RES ovarian.

Take `O=[N+]([O-])c1ccc(CO)cc1`: the growth was 118% in the assay on SK-MEL-2 melanoma; 101% in the assay with EKVX NSCLC; 106% with SN12C renal; 93.5% in the assay on UO-31 renal; 99.8% in the assay on TK-10 renal; 111% with ACHN renal. Besides, the growth with CAKI-1 renal was 102%; in the assay on A498 renal, 110%; in the assay with CCRF-CEM leukemia, 105%; in the assay on MOLT-4 leukemia it was 100%; in the assay with SR leukemia it was 99.5%; with OVCAR-8 ovarian, 109%. Also, the growth was 105% in the assay with OVCAR-5 ovarian; 104% with OVCAR-4 ovarian; 93.7% in the assay with SK-OV-3 ovarian; 112% with IGROV1 ovarian; 113% in the assay with OVCAR-3 ovarian; 98.9% in the assay on HS 578T breast. In the assay with NCI/ADR-RES ovarian, the growth was 107%.

Take `COC(=O)c1cccc(Br)c1`: the growth is 110% with SK-MEL-2 melanoma; 87.1% with EKVX NSCLC; 104% in the assay with SN12C renal; 101% in the assay on UO-31 renal; 106% in the assay with TK-10 renal; 108% with ACHN renal. The growth in the assay with CAKI-1 renal is 102%; with A498 renal, 86.3%; in the assay on CCRF-CEM leukemia, 98.2%; with MOLT-4 leukemia it was 111%; with RPMI-8226 leukemia, 106%; in the assay on OVCAR-8 ovarian it was 112%. Besides, the growth in the assay with OVCAR-5 ovarian is 88.8%; in the assay on OVCAR-4 ovarian, 112%; in the assay on SK-OV-3 ovarian, 118%; in the assay on IGROV1 ovarian it was 116%; in the assay with OVCAR-3 ovarian, 121%; with HS 578T breast it was 117%. Besides, the growth in the assay with NCI/ADR-RES ovarian was 106%.

For the compound `Oc1ccc(O)cc1`, the growth in the assay on SK-MEL-2 melanoma was 104%; with EKVX NSCLC it was 113%; with SN12C renal, 106%; in the assay with UO-31 renal, 82%; with TK-10 renal, 128%; with ACHN renal, 85.4%. Besides, the growth was 97.9% with CAKI-1 renal; 115% with A498 renal; 62.7% in the assay with CCRF-CEM leukemia; 78.6% with MOLT-4 leukemia; 67.6% in the assay on RPMI-8226 leukemia; 94.6% in the assay on OVCAR-8 ovarian. Besides, the growth is 123% with OVCAR-5 ovarian; 105% with OVCAR-4 ovarian; 108% in the assay with IGROV1 ovarian; 109% in the assay on OVCAR-3 ovarian; 104% with HS 578T breast; 92.4% in the assay on NCI/ADR-RES ovarian.

For the compound `CCC(C)(O)c1ccc(C)cc1` (stereo not drawn), the growth in the assay on SK-MEL-2 melanoma is 98%; with EKVX NSCLC it was 109%; in the assay with SN12C renal, 102%; in the assay with UO-31 renal it was 91.4%; in the assay on TK-10 renal it was 99.6%; with ACHN renal, 108%. The growth is 104% in the assay on CAKI-1 renal; 96.9% in the assay on A498 renal; 99.3% with CCRF-CEM leukemia; 95.6% in the assay with MOLT-4 leukemia; 105% in the assay on SR leukemia; 104% in the assay with OVCAR-8 ovarian. Besides, the growth in the assay on OVCAR-5 ovarian was 101%; with OVCAR-4 ovarian, 106%; in the assay on SK-OV-3 ovarian, 97.8%; with OVCAR-3 ovarian, 107%; with HS 578T breast it was 112%; in the assay on NCI/ADR-RES ovarian, 110%.

Turning to `Cc1c(O)cccc1O`, the growth with SK-MEL-2 melanoma was 93.5%; in the assay on EKVX NSCLC it was 106%; with SN12C renal it was 88%; in the assay on UO-31 renal it was 111%; in the assay with TK-10 renal, 104%; in the assay with ACHN renal, 107%. In addition, the growth in the assay on CAKI-1 renal is 61%; in the assay with A498 renal it was 125%; in the assay on CCRF-CEM leukemia it was 100%; in the assay with MOLT-4 leukemia, 90%; in the assay with SR leukemia, 84%; in the assay with OVCAR-8 ovarian it was 106%. The growth in the assay on OVCAR-5 ovarian was 106%; in the assay on OVCAR-4 ovarian, 108%; in the assay with SK-OV-3 ovarian it was 97.1%; in the assay on IGROV1 ovarian it was 159%; in the assay with OVCAR-3 ovarian, 109%; in the assay with HS 578T breast it was 102%. The growth with NCI/ADR-RES ovarian is 94.2%.

Turning to `CCOC(=O)c1[nH]c(C)c(C(C)=O)c1C`, the growth with SK-MEL-2 melanoma is 122%; in the assay with EKVX NSCLC, 100%; in the assay with SN12C renal, 90.8%; in the assay on UO-31 renal it was 79.3%; in the assay with TK-10 renal it was 98.4%; in the assay with ACHN renal, 97%. Moreover, the growth was 87.3% in the assay with CAKI-1 renal; 91% in the assay on A498 renal; 91.6% in the assay on CCRF-CEM leukemia; 59.1% with MOLT-4 leukemia; -7.82% (active) in the assay on RPMI-8226 leukemia; 96.1% in the assay on OVCAR-8 ovarian. For the same compound, the growth with OVCAR-5 ovarian was 88%; in the assay on OVCAR-4 ovarian it was 86.8%; in the assay with SK-OV-3 ovarian, 101%; in the assay on IGROV1 ovarian, 102%; with OVCAR-3 ovarian it was 95%; with HS 578T breast it was 91.6%. Also, the growth in the assay with NCI/ADR-RES ovarian is 98%.
